Results on 20 compounds are retold here after PubChem BioAssay.

Test [1] can be described thus: antimalarial activity against Dd2 strain (AID 2302;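 active = growth inhibition above 50% at the single 2 µM test dose, taken to imply half-maximal potency below 2 µM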;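 also: 0% = DMSO untreated growth and 100% = chloroquine plus artemisinin killed control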). Conditions: P. falciparum Dd2 in RBCs, LDH growth readout, 72 h; at 2 µM; active compounds read high.
Test [2] is described as follows: HepG2 cytotoxicity, primary screen, cytotoxicity control for P. falciparum antimalarial project, cell-based, ATP luminescence (AID 2303;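 active = inhibition above 50%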;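 also: 0% = DMSO wells and 100% = digitonin-killed cells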). Conditions: HepG2 viability, 24-48 h, at 10 µM, active compounds read high.
In test [3] the target is L-lactate dehydrogenase (Plasmodium falciparum (isolate CDC / Honduras)) (UniProt Q27743). Briefly: PfLDH activity inhibition – cell lysate, 3D7 strain, counter-screen for P. falciparum growth inhibition project (AID 2304).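 Also: 0% = vehicle and 100% = reference inhibitor.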 Conditions: P. falciparum 3D7 crude extract, LDH APAD/NBT absorbance; at 2 µM; active compounds read high.
L-lactate dehydrogenase (Plasmodium falciparum (isolate CDC / Honduras)), sequence (Q27743 whole entry, looked up): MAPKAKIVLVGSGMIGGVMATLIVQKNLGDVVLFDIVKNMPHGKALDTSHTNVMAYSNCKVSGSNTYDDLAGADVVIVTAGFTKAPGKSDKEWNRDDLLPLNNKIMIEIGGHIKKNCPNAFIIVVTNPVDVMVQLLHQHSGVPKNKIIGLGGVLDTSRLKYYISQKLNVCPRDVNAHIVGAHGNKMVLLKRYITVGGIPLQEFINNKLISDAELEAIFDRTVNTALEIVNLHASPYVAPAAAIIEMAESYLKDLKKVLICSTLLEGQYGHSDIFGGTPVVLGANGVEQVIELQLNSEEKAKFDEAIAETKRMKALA
Test [4] in a line: inhibition of 3D7 malaria parasite growth – strain 3D7 (AID 2306).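 Also: 0% = DMSO wells and 100% = chloroquine plus artemisinin control wells.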 Conditions: P. falciparum 3D7 erythrocytic growth, LDH absorbance, 72 h; at 2 µM; active compounds read high.
For test [5], the target named is Calcium-dependent protein kinase 1 (Plasmodium falciparum (isolate 3D7)) (UniProt P62344). The experiment in a line: PfCDPK1 kinase inhibitors, biochemical, TCAMS library (AID 1159585; cut-off not given, nearly all actives have IC50 up to about 0.98 µM;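 also: inhibitors leave more ATP so luminescence rises with inhibition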). Conditions: recombinant PfCDPK1, Kinase-Glo ATP depletion luminescence.
Calcium-dependent protein kinase 1 (Plasmodium falciparum (isolate 3D7)), sequence (P62344 whole entry, looked up): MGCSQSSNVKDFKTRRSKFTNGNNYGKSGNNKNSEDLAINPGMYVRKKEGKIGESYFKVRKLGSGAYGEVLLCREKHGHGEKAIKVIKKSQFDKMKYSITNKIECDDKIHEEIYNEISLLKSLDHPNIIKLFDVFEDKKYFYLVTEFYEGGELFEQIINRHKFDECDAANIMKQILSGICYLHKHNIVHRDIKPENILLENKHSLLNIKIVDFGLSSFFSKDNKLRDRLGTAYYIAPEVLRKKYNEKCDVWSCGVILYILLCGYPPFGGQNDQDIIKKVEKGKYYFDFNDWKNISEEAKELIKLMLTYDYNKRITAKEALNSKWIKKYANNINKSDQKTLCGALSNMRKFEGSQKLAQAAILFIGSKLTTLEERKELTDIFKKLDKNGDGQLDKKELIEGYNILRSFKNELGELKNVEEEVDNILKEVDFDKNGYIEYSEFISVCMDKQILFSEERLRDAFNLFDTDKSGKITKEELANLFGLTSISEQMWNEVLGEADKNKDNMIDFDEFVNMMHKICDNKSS
Test [6] concerns the target Plasmodium falciparum protein kinase 6 (PK6, PF3D7_1337100) (UniProt Q8IDW1). The experiment in a line: PfPK6 kinase inhibitors, biochemical, TCAMS library (AID 1159586). Conditions: recombinant PfPK6, Kinase-Glo ATP depletion luminescence. (In general: In Kinase-Glo more light means more ATP remaining.)
Test [7] has as its target Protein kinase 7 (PK7), Plasmodium falciparum 3D7 (PF3D7_0213400) (UniProt Q7YTF7). The experiment in a line: inhibition of Plasmodium PK7 catalytic activity – biochemical, TCAMS antimalarial set, Kinase-Glo luminescence (AID 1159587). Particulars: recombinant PfPK7, Kinase-Glo ATP depletion luminescence.
The target in test [8] is Calcium-dependent protein kinase 4 (Plasmodium falciparum (isolate 3D7)) (UniProt Q8IBS5). The experiment in a line: PfCDPK4 kinase inhibitors, biochemical, TCAMS library (AID 1159588; cut-off not given, nearly all actives have IC50 up to about 0.91 µM). Particulars: recombinant PfCDPK4, Kinase-Glo ATP depletion luminescence.
Calcium-dependent protein kinase 4 (Plasmodium falciparum (isolate 3D7)), sequence (Q8IBS5 whole entry, looked up): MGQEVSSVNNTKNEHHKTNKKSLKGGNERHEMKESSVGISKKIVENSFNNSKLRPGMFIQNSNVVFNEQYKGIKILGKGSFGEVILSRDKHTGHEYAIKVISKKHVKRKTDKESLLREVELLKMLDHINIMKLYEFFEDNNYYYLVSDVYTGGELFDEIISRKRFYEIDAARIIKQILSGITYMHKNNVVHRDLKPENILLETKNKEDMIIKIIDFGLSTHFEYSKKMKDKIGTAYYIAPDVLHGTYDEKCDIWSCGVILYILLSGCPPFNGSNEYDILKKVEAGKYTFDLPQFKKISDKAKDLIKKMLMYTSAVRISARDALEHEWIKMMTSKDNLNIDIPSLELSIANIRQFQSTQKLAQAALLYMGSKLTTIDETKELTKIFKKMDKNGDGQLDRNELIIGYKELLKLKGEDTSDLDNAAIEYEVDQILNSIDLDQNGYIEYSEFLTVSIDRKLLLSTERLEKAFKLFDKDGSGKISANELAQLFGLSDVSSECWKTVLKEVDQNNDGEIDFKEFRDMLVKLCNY

A number with no mark means an inactive call. For some of these results: Results with a measured potency or affinity are listed apart. Active and inactive are the calls of the source. Unless noted, no rule for the calls is given here.

Protein kinase 7 (PK7), Plasmodium falciparum 3D7 (PF3D7_0213400), sequence (Q7YTF7 1-343): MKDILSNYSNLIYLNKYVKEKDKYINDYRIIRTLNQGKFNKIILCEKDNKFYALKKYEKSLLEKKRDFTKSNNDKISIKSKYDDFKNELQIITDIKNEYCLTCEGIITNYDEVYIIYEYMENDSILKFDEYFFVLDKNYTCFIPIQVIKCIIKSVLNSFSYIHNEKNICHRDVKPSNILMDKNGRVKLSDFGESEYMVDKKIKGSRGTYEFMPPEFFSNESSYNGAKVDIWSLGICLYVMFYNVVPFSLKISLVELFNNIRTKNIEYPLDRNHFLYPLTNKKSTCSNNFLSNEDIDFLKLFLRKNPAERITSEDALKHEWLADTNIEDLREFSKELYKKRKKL
Plasmodium falciparum protein kinase 6 (PK6, PF3D7_1337100), sequence (Q8IDW1 1-305): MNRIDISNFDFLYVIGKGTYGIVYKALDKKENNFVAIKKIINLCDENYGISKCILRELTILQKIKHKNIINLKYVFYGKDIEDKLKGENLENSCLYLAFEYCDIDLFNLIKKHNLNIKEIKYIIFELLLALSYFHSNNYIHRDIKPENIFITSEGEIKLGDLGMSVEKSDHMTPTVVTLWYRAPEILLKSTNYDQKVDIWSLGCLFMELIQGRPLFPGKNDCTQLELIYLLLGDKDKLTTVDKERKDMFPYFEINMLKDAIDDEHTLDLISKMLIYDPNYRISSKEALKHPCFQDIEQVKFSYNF

In general, inhibition refers to the relative decrease from the control value, in per cent. Turning to `COc1ccccc1/C=C/C(=O)NCCC1CCN(CCCCCNC(=O)/C=C/c2ccc(Cl)c(Cl)c2)CC1`, the values for the growth inhibition in test [1] and in test [4] were 0% and 94% (active), respectively. In addition, the results for the inhibition in test [2] and in test [3] were 34% and -4%, respectively. The result in test [5], in test [6], in test [7] and in test [8] was inactive.

Turning to `O=C(NCCN1CCCC1)c1cccc(-c2ccc(-c3nc4ccc(F)cc4[nH]3)s2)c1`, the figures for the growth inhibition in test [1] and in test [4] were 4% and 100% (active), respectively. Moreover, the values for the inhibition in test [2] and in test [3] were 51% (active) and -1%, respectively. Moreover, the outcome in test [5], in test [6], in test [7] and in test [8] was inactive.

For the compound `COC(=O)c1cccc(C#CCCOCCCCCCNC[C@H](O)c2cc(Cl)c(N)c(Cl)c2)c1`, the growth inhibition in test [1] was 88% (active); in test [4], 97% (active). Further, the inhibition is 12% in test [2] and -3% in test [3]. The outcome in test [5], in test [6], in test [7] and in test [8] was inactive.

Regarding `COc1ccc(N2CCN(CCCCNC(=O)c3ccc(NC(=O)c4ccc(OC(F)(F)F)cc4)cc3)CC2)c(OC)c1`, the growth inhibition in test [1] was 90% (active); in test [4], 101% (active). Besides, the inhibition in test [2] is 36%; in test [3], 5%. For the same compound, the outcome in test [5], in test [6], in test [7] and in test [8] was inactive.

For `O=C(Nc1cccc2ccccc12)N1CCC(NS(=O)(=O)c2cccc(C(F)(F)F)c2)CC1`, the growth inhibition was 1% in test [1] and 95% (active) in test [4]. For the same compound, the inhibition in test [2] is -5%; in test [3], -1%. Besides, the result in test [5], in test [6], in test [7] and in test [8] was inactive.

For `O=C(Nc1ccc(Cn2nc(Cl)c(N3CCNCC3)cc2=O)cc1)Nc1ccc(-c2ccccc2)cc1`, the growth inhibition is 49% in test [1] and 97% (active) in test [4]. In addition, the values for the inhibition in test [2] and in test [3] were 99% (active) and -3%, respectively. For the same compound, the result in test [5], in test [6], in test [7] and in test [8] was inactive.

In the case of `Cc1ccc(C(C)C)cc1CON1C(N)=NC(N)=NC1(C)C`, the growth inhibition was 92% (active) in test [1] and 94% (active) in test [4]. Further, the results for the inhibition in test [2] and in test [3] were 66% (active) and -3%, respectively. For the same compound, the outcome in test [5], in test [6], in test [7] and in test [8] was inactive.

Turning to `COc1cc2nc(N(C)C)nc(Nc3ccc4c(cnn4Cc4ccccc4)c3)c2cc1OC`, the results for the growth inhibition in test [1] and in test [4] were 102% (active) and 100% (active), respectively. Moreover, the figures for the inhibition in test [2] and in test [3] were 90% (active) and -4%, respectively. Moreover, the result in test [5], in test [6], in test [7] and in test [8] was inactive.

For `CCN1CCN(Cc2ccc(NC(=O)c3cc4ccc5cccnc5c4[nH]3)cc2)CC1`, the growth inhibition was 97% (active) in test [1] and 100% (active) in test [4]. Besides, the inhibition in test [2] and in test [3] was -3% throughout. Further, the outcome in test [5], in test [6], in test [7] and in test [8] was inactive.

Take `COc1ccc2[nH]c(C(=O)Nc3ccc4nc(-c5ccccc5)[nH]c4c3)cc2c1`: the results for the growth inhibition in test [1] and in test [4] were 23% and 96% (active), respectively. In addition, the inhibition was 51% (active) in test [2] and -1% in test [3]. In addition, the outcome in test [5], in test [6], in test [7] and in test [8] was inactive.

For `CN(Cc1ccc(-c2ccc(C(F)(F)F)cc2)cc1)C(=O)Cn1c(CCc2cccc(F)c2F)cc(=O)c2ccc(OCC3CCCN3C)cc21` (stereo not given), the growth inhibition in test [1] is 37%; in test [4], 87% (active). The inhibition was 100% (active) in test [2] and -6% in test [3]. The result in test [5], in test [6], in test [7] and in test [8] was inactive.

As for `COc1ccc2nccc([C@@H](O)CN3CCC(NCc4ccc5c(c4)OCCO5)CC3)c2c1`, the growth inhibition in test [1] was 92% (active); in test [4], 101% (active). Moreover, the inhibition was 9% in test [2] and -4% in test [3]. In addition, the result in test [5], in test [6], in test [7] and in test [8] was inactive.

For `COc1ccc(NC(=O)/C=C/c2ccccc2Cl)cc1OCCN1CCN(c2ccncc2)CC1`, the growth inhibition in test [1] was 52% (active); in test [4] it was 101% (active). Moreover, the inhibition is 7% in test [2] and -2% in test [3]. Also, the result in test [5], in test [6], in test [7] and in test [8] was inactive.

With `O=C(Nc1cccc(-c2ccc(-c3nc4ccc(C(F)(F)F)cc4[nH]3)cc2)c1)Nc1ccc(F)c(F)c1F`, the growth inhibition is 99% (active) in test [1] and 102% (active) in test [4]. The results for the inhibition in test [2] and in test [3] were 45% and -2%, respectively. The result in test [5], in test [6], in test [7] and in test [8] was inactive.

As for `CN1CCN(c2ccnc3ccc(NC(=O)Nc4ccc(-c5ccncc5)c5ccccc45)cc23)CC1`, the figures for the growth inhibition in test [1] and in test [4] were 84% (active) and 101% (active), respectively. Moreover, the results for the inhibition in test [2] and in test [3] were 76% (active) and -4%, respectively. The outcome in test [5], in test [6], in test [7] and in test [8] was inactive.

As for `C=CCc1c(C(=O)NCC23CC4CC(CC(C4)C2)C3)[nH]c2ccccc2c1=O`, the values for the growth inhibition in test [1] and in test [4] were 79% (active) and 86% (active), respectively. Besides, the inhibition is 40% in test [2] and 2% in test [3]. The result in test [5], in test [6], in test [7] and in test [8] was inactive.

In the case of `Cc1cc(S(=O)(=O)N2CCCCC(c3ccc(C(F)(F)F)cc3)=N2)c(Cl)cc1Cl`, the growth inhibition in test [1] and in test [4] was 97% (active) in each case. Moreover, the inhibition was 17% in test [2] and 0% in test [3]. Also, the result in test [5], in test [6], in test [7] and in test [8] was inactive.

For `CC(C)c1cc2c(ccc3nc(N)nc(N)c32)o1`, the growth inhibition was 37% in test [1] and 99% (active) in test [4]. Besides, the inhibition in test [2] is 66% (active); in test [3], 3%. Further, the result in test [5], in test [6], in test [7] and in test [8] was inactive.

As to `CN1CCN(CC(=O)Nc2ccc(-c3ccc(-c4nc5ccccc5[nH]4)s3)cc2)CC1`, the growth inhibition in test [1] was 49%; in test [4] it was 101% (active). Also, the inhibition is 12% in test [2] and -1% in test [3]. Besides, the outcome in test [5], in test [6], in test [7] and in test [8] was inactive.

`Cc1nn(-c2cccc(Cl)c2)c2c1C(C(=O)c1ccc3c(c1)OCO3)CC(=O)N2` (stereo not given): the growth inhibition in test [1] was 95% (active); in test [4] it was 98% (active). Also, the inhibition in test [2] was 5%; in test [3], -5%. Further, the result in test [5], in test [6], in test [7] and in test [8] was inactive.
